# Unmarked numbers belong to inactive results. For some assays here: Measured potencies and affinities stand elsewhere. Active and inactive are the calls of the source. Unless noted, the rule behind the calls is not given here.
# How the values were obtained:
# [1] = antimalarial activity against Dd2 strain (AID 2302;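 active = growth inhibition above 50% at the single 2 µM test dose, taken to imply half-maximal potency below 2 µM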;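 note: 0% = DMSO untreated growth and 100% = chloroquine plus artemisinin killed control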); details: P. falciparum Dd2 in RBCs, LDH growth readout, 72 h; at 2 µM; stronger effect = higher value
# [2] = HepG2 cytotoxicity, primary screen, cytotoxicity control for P. falciparum antimalarial project, cell-based, ATP luminescence (AID 2303;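 active = inhibition above 50%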;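 note: 0% = DMSO wells and 100% = digitonin-killed cells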); details: HepG2 viability, 24-48 h, at 10 µM, stronger effect = higher value
# [3] = biological target: L-lactate dehydrogenase (Plasmodium falciparum (isolate CDC / Honduras)) (UniProt Q27743); test: PfLDH activity inhibition – cell lysate, 3D7 strain, counter-screen for P. falciparum growth inhibition project (AID 2304);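 note: 0% = vehicle and 100% = reference inhibitor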; details: P. falciparum 3D7 crude extract, LDH APAD/NBT absorbance; at 2 µM; stronger effect = higher value
# [4] = inhibition of 3D7 malaria parasite growth – strain 3D7 (AID 2306);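 note: 0% = DMSO wells and 100% = chloroquine plus artemisinin control wells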; details: P. falciparum 3D7 erythrocytic growth, LDH absorbance, 72 h; at 2 µM; stronger effect = higher value
# [5] = biological target: Calcium-dependent protein kinase 1 (Plasmodium falciparum (isolate 3D7)) (UniProt P62344); test: PfCDPK1 kinase inhibitors, biochemical, TCAMS library (AID 1159585; cut-off not given, nearly all actives have IC50 up to about 0.98 µM;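 note: inhibitors leave more ATP so luminescence rises with inhibition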); details: recombinant PfCDPK1, Kinase-Glo ATP depletion luminescence
# [6] = biological target: Plasmodium falciparum protein kinase 6 (PK6, PF3D7_1337100) (UniProt Q8IDW1); test: PfPK6 kinase inhibitors, biochemical, TCAMS library (AID 1159586); details: recombinant PfPK6, Kinase-Glo ATP depletion luminescence
# [7] = biological target: Protein kinase 7 (PK7), Plasmodium falciparum 3D7 (PF3D7_0213400) (UniProt Q7YTF7); test: inhibition of Plasmodium PK7 catalytic activity – biochemical, TCAMS antimalarial set, Kinase-Glo luminescence (AID 1159587); details: recombinant PfPK7, Kinase-Glo ATP depletion luminescence
# [8] = biological target: Calcium-dependent protein kinase 4 (Plasmodium falciparum (isolate 3D7)) (UniProt Q8IBS5); test: PfCDPK4 kinase inhibitors, biochemical, TCAMS library (AID 1159588; cut-off not given, nearly all actives have IC50 up to about 0.91 µM); details: recombinant PfCDPK4, Kinase-Glo ATP depletion luminescence
# Chain of Calcium-dependent protein kinase 4 (Plasmodium falciparum (isolate 3D7)) (Q8IBS5 whole entry, looked up): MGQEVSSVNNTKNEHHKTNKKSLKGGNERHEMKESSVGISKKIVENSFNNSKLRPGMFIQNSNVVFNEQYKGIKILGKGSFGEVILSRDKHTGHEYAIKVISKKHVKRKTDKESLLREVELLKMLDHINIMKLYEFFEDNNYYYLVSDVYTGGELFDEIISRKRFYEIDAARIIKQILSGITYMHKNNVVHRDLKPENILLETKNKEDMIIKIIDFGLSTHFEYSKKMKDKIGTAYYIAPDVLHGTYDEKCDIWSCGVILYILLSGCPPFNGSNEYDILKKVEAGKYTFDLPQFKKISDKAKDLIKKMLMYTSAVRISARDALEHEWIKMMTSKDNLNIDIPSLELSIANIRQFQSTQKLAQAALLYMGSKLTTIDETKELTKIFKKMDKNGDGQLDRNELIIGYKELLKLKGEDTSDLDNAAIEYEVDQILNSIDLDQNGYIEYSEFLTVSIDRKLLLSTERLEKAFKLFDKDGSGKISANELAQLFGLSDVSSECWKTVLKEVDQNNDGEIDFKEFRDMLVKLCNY
# Chain of Plasmodium falciparum protein kinase 6 (PK6, PF3D7_1337100) (Q8IDW1 1-305): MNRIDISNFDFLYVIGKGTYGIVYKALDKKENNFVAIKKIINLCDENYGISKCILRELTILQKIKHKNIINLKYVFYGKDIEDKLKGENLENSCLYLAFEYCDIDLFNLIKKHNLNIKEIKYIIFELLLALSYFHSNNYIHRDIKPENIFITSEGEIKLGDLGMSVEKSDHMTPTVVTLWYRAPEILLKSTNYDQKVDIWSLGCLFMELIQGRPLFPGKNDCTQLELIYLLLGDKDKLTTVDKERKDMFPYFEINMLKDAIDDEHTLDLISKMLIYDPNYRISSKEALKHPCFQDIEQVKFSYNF
# Chain of L-lactate dehydrogenase (Plasmodium falciparum (isolate CDC / Honduras)) (Q27743 whole entry, looked up): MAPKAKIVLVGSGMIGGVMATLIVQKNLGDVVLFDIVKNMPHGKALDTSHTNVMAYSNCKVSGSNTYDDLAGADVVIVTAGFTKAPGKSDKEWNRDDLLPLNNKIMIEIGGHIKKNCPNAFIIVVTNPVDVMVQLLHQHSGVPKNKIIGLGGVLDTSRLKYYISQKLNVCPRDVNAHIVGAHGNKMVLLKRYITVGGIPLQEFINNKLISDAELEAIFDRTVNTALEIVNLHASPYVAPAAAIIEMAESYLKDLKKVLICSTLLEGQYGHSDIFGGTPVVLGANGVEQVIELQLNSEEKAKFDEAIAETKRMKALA
# Chain of Calcium-dependent protein kinase 1 (Plasmodium falciparum (isolate 3D7)) (P62344 whole entry, looked up): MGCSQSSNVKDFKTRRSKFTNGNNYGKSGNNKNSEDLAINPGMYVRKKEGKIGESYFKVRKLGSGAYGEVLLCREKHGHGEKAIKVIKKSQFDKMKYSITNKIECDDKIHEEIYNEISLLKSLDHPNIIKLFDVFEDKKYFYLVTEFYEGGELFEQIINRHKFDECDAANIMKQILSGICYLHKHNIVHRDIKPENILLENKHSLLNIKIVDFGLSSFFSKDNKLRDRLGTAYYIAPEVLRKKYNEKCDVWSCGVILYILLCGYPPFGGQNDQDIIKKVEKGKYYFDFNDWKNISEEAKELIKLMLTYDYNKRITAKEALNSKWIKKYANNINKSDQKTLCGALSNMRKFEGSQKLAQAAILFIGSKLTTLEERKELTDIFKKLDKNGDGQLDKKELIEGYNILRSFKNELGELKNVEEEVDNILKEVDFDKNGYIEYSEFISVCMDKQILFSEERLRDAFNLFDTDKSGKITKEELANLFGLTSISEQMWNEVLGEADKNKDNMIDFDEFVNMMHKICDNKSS
# Chain of Protein kinase 7 (PK7), Plasmodium falciparum 3D7 (PF3D7_0213400) (Q7YTF7 1-343): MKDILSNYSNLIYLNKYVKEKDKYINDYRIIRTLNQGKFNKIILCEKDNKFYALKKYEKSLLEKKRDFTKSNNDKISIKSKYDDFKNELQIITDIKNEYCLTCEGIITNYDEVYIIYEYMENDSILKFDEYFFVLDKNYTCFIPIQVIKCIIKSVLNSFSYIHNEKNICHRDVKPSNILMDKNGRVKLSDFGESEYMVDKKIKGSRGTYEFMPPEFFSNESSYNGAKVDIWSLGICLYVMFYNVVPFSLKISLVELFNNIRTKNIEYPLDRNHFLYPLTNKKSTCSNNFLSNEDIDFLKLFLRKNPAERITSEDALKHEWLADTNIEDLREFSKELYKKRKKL
Structure (SMILES),growth inhibition [1],inhibition [2],inhibition [3] [%],growth inhibition [4],outcome [5],outcome [6],outcome [7],outcome [8]
Cc1cc(F)ccc1[C@H]1CNCCN1C(=O)N(C)[C@@H](C)c1cc(C(F)(F)F)cc(C(F)(F)F)c1,99% (active),20%,1,100% (active),inactive,inactive,inactive,inactive
CC(=O)Nc1nc(C(=O)Nc2ccc(-c3ccc(-c4nc5c(C)cccc5[nH]4)cc3)cc2)cs1,53% (active),42%,-1,101% (active),inactive,inactive,inactive,inactive
O=C(COc1ccccc1Cc1ccccc1)Nc1cc(Cl)ccc1-n1cncn1,93% (active),5%,-2,92% (active),inactive,inactive,inactive,inactive
Cc1nc(-c2cccc(Nc3nccc(NCC(O)c4ccccc4)n3)c2)cs1 (stereo not given),82% (active),43%,3,99% (active),inactive,inactive,inactive,inactive
O=C(NC1CCCCCC1)[C@@H]1CCCN1C(=O)c1ccc(O)c(-c2ccc(Cl)c(Cl)c2)c1,98% (active),-2%,-7,99% (active),inactive,inactive,inactive,inactive
CCn1ncc(Cl)c1CN(C)S(=O)(=O)c1ccc(Br)cc1,70% (active),9%,4,90% (active),inactive,inactive,inactive,inactive
Cc1ncccc1C(=O)Nc1ccc(-c2cccc(-c3nc4c(C)cccc4[nH]3)c2)cc1,31%,6%,-5,95% (active),inactive,inactive,inactive,inactive
Cc1ccccc1CCNC(=O)c1cnc(N2CCN(c3ccncc3)CC2)c(Cl)c1,95% (active),36%,-2,100% (active),inactive,inactive,inactive,inactive
CCCCCCn1c(Sc2ccc(C#N)c([N+](=O)[O-])c2)nnc1-c1ccc(Cl)cc1,48%,23%,0,93% (active),inactive,inactive,inactive,inactive
N#Cc1cccc(COC(=O)C2=C(COc3ccccc3Cl)NC(=O)NC2c2c[nH]c3cnccc23)c1 (stereo not given),-3%,0%,-1,99% (active),inactive,inactive,inactive,inactive
C=CCOC(=O)N1CCC(CNCc2ccc(-c3ccc(-c4nc5ccccc5[nH]4)s3)cc2)C1 (stereo not given),76% (active),29%,-2,101% (active),inactive,inactive,inactive,inactive
CN(C)c1ccc(CN2CCC(NC(=O)c3ccc(-c4ccccc4Cl)s3)CC2)cc1,27%,35%,-1,82% (active),inactive,inactive,inactive,inactive
C[C@@H](CC1CCCCC1)OC(=O)N[C@H]1CCN(C#N)C1,83% (active),7%,1,95% (active),inactive,inactive,inactive,inactive
O=C(NC1CCN(CC2(c3ccc(Cl)cc3)CCCCC2)CC1)c1ccn[nH]1,96% (active),-3%,4,98% (active),inactive,inactive,inactive,inactive
COc1ccc2nc3cc(Cl)ccc3c(NCc3ccccc3)c2c1,50% (active),8%,5,101% (active),inactive,inactive,inactive,inactive
COc1ccc(CNCc2ccccc2)cc1-c1ccc(S(=O)(=O)NCCN2CCCC2)c(C)c1,50% (active),33%,3,99% (active),inactive,inactive,inactive,inactive
COc1ccc(-c2nc3c(N)nc(N)nc3nc2-c2ccccc2Cl)cc1 (tested in a mixture with another compound),-1%,45%,-2,93% (active),inactive,inactive,inactive,inactive
C=CCn1c(Sc2ccc(C#N)c([N+](=O)[O-])c2)nnc1-c1cc(OC)cc(OC)c1,84% (active),12%,0,96% (active),inactive,inactive,inactive,inactive
CCCNCc1ccc(-c2ccc(CN(Cc3cnc(C)cn3)C(=O)CC#N)cc2)nc1,-3%,4%,5,92% (active),inactive,inactive,inactive,inactive
COc1ccc(-c2ccc(NC(=O)c3ccc(Cl)cc3)cc2)cc1CN1CCNCC1,24%,14%,5,99% (active),inactive,inactive,inactive,inactive

Structure (SMILES),growth inhibition [1],inhibition [2],inhibition [3] [%],growth inhibition [4],outcome [5],outcome [6],outcome [7],outcome [8]
COc1ccc(-c2ccccc2CNC2Cc3ccccc3C2)cc1S(=O)(=O)NCCN1CCCC1,47%,18%,-3,96% (active),inactive,inactive,inactive,inactive
COc1ccc2nc(C)cc(Nc3ccc(Cl)c(Cl)c3)c2c1,99% (active),30%,-8,100% (active),inactive,inactive,inactive,inactive
CCCN1CCC2(CC1)NC(C(=O)NCCC(C)C)Cc1c2[nH]c2cc(Cl)ccc12 (stereo not given),0%,13%,-3,86% (active),inactive,inactive,inactive,inactive
COc1ccccc1CCNc1nc(C)cc(N[C@@H](Cc2ccccc2)C(=O)NCCc2ccccc2)n1,89% (active),16%,-3,100% (active),inactive,inactive,inactive,inactive
CC(C(=O)OCCOCn1cnc2c(=O)[nH]c(N)nc21)N(C)C(=O)OC(C)(C)C (stereo not given),-1%,28%,2,87% (active),inactive,inactive,inactive,inactive
c1cc(Nc2nccc(-c3cnn4ncccc34)n2)cc(-c2cnco2)c1,83% (active),54% (active),3,96% (active),inactive,inactive,inactive,inactive
COc1cc(NC(=O)CCCN2CCN(c3cccc(Cl)c3Cl)CC2)ccc1N1CCN(C(C)C)CC1,59% (active),31%,4,99% (active),inactive,inactive,inactive,inactive
COc1ccc(OCc2ccccn2)c(C2CCN(CCCCNC(=O)c3ccc(NC(=O)c4ccc(Cl)cc4)cc3)CC2)c1,71% (active),18%,4,98% (active),inactive,inactive,inactive,inactive
COc1ccc(-c2ccc(NC(=O)c3cccc(Cl)c3)c(F)c2)cc1CNC(C)C,14%,19%,-5,93% (active),inactive,inactive,inactive,inactive
COc1cc2c(C3CCN(CC4CCN(C(=O)/C=C/c5ccc(Cl)c(Cl)c5)CC4)CC3)c[nH]c2cn1,88% (active),27%,-1,101% (active),inactive,inactive,inactive,inactive
CN(C)CCN(C)Cc1ccc(-c2cccc(NC(=O)c3ccc(Cl)cc3)c2)cc1,71% (active),69% (active),-5,97% (active),inactive,inactive,inactive,inactive
Cc1ccc(N/C(N)=N/c2ncccc2OCc2c(F)cccc2Cl)cc1,54% (active),78% (active),-2,86% (active),inactive,inactive,inactive,inactive
Cc1ccc(NC(=O)c2cccc(CN3CCCN(Cc4cccc(O)c4)CC3)c2)cc1,3%,22%,1,82% (active),inactive,inactive,inactive,inactive
CCC(Cc1ccccc1)c1cc(O)c(Cc2ccc(-c3ccccc3)cc2)c(=O)o1 (stereo not given),-3%,3%,-1,89% (active),inactive,inactive,inactive,inactive
CNc1ccc(CNCc2ccc(-c3ccc(-c4nc5ccc(C(F)(F)F)cc5[nH]4)s3)cc2)cc1,97% (active),44%,-2,102% (active),inactive,inactive,inactive,inactive
C=CCn1c(Sc2ccc(C#N)c([N+](=O)[O-])c2)nnc1-c1ccc(Cl)cc1,85% (active),13%,3,97% (active),inactive,inactive,inactive,inactive
CN1CCCN(Cc2cccc(-c3ccc(NC(=O)c4cccc(C#N)c4)cc3)c2)CC1,96% (active),27%,-6,102% (active),inactive,inactive,inactive,inactive
OC(c1n[nH]c(=S)n1-c1ccccc1)C(O)c1n[nH]c(=S)n1-c1ccccc1 (stereo not given),89% (active),18%,4,92% (active),inactive,inactive,inactive,inactive
CSc1nc2cc3c(cc2n1C(=O)c1ccc(C)cc1)OCCO3,-1%,-6%,-6,99% (active),inactive,inactive,inactive,inactive
Cc1nc2ccc(/C=C/C(=O)NC3CCC(CCN4CCc5ccc(C#N)cc5CC4)CC3)cc2[nH]1 (stereo not given),21%,7%,-2,88% (active),inactive,inactive,inactive,inactive
